Compound activity: PubChem BioAssay, National Center for Advancing Translational Sciences (NCATS)
Rows were chosen to be rich in hits. Some 9% of all compounds tested hit in one or more screens of this group.
G9a inh – qHTS Assay for Inhibitors of Histone Lysine Methyltransferase G9a. G9a H3K9 monomethylation, AlphaScreen, 2 h. Potency, µM (series often up to 102 µM), usual class: inhibitors. 350,000 tested, 8.8% active. Histone-lysine N-methyltransferase EHMT2 (Homo sapiens), Q96KQ7. AID 504332, 2011; note: nearly all actives have a fitted effect of over 75% in size
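Chemiluminescent proximity detection of H3K9 monomethylation, read after 10 min bead incubation in the dark. Reaction: 20 nM G9a, 500 nM biotin-H3K9 peptide, 20 uM SAM cofactor, 2 h, room temperature, following 15 min enzyme-compound preincubation.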
ALOX12 inh – Primary qHTS assay for inhibitors of human arachidonate 12S-lipoxygenase (ALOX12): Round 2 | Polyunsaturated fatty acid lipoxygenase ALOX12 (Homo sapiens), P18054 | purified 12hLO, xylenol orange hydroperoxide absorbance | Potency, µM (highest dose often 108 µM), hits mostly inhibitors | 580,000 tested, 1.1% active
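Hydroperoxide product was detected by ferrous iron/xylenol orange as the 573 to 405 nm absorbance ratio. Arachidonic acid at 40 uM (final) was turned over for 30 min at room temperature by 150 nM human 12hLO, pH 7.0 Hepes buffer, after 15 min compound preincubation.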
HP1b chromo inh – HTS for Inhibitors of HP1-beta Chromodomain Interactions with Methylated Histone Tails; Chromobox protein homolog 1 (Homo sapiens), P83916; AlphaScreen HP1-beta / biotin-H3K9me3 peptide binding; Potency, µM (doses to about 114 µM), most hits filed as inhibitors; 390,000 tested, 0.56% active; AID 540317, 2011; note: nearly all actives have a fitted effect of over 70% in size
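AlphaScreen: HP1-beta (50 nM) preformed 30 min with biotin-H3(1-18)K9me3 peptide (50 nM) in PBS pH 7.4, 0.01% Tween-20. Compound added for 30 min at RT, then streptavidin donor/nickel chelate acceptor beads (10 ug/mL) for 30 min.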
JMJD2A Tudor – qHTS Assay for Inhibitors of JMJD2A-Tudor Domain; Lysine-specific demethylase 4A (Homo sapiens), O75164; AlphaScreen JMJD2A-Tudor / H3K4me3 peptide binding; Potency, µM (doses to about 114 µM), most hits filed as inhibitors; 390,000 tested, 4.4% active; AID 504339, 2011; note: nearly all actives have a fitted effect of over 50% in size
PLK1 PBD block – qHTS for Inhibitors of PLK1-PDB (polo-like kinase 1 - polo-box domain): Primary Screen | Potency, µM, hits mostly inhibitors | AID 720504, 2013 | Serine/threonine-protein kinase PLK1 (Homo sapiens), P53350 | 360,000 tested, 2.8% active | Plk1 PBD binding of FITC phosphopeptide, fluorescence polarization; note: series mostly up to about 57 µM; nearly all actives have a fitted effect of over 65% in size
BAZ2B block – qHTS Assay for Inhibitors of BAZ2B; AlphaScreen BAZ2B-H3K14Ac peptide displacement; Potency, µM (titrated, usually from 114 µM), hits mostly inhibitors; 360,000 tested, 4.4% active; AID 504333, 2011; note: nearly all actives have a fitted effect of over 60% in size
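AlphaScreen luminescence quantifies BAZ2B engagement of H3K14Ac peptide; the protein and biotinylated peptide are both at 50 nM final, buffer PBS pH 7.4 with 0.01% Tween-20, all steps at room temperature.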
Numbers stand for hits; n = inactive; u = inconclusive; x = no result given; [ ] = remark or other dose. Calls come from the whole dose curve; as a rule, active = well fitted curve in the direction sought with a large enough effect; inconclusive = small, poorly fitted or top-dose-only effect, or another doubt; inactive = no such curve, though single readings can be large; an effect the other way counts as inactive or inconclusive.

SMILES	G9a inh	ALOX12 inh	HP1b chromo inh	JMJD2A Tudor	PLK1 PBD block	BAZ2B block
Cc1cccc(N(C)C(=O)c2coc(=O)c3ccccc23)c1	n[12.7 µM]	n	n	n	n	n
Cc1c(C(=O)NCc2ccccn2)sc2nc(-c3ccccc3)cn12	n	n	n	n	n	n
Cc1cc(N2C(=O)C=CC2=O)c([N+](=O)[O-])cc1C	1.3µM	x	5.6µM	6.3µM	6µM	56µM
COc1ccc(CN2CCNC(=O)C2CC(=O)NC2CCCC2)c(C)c1C (stereo unspecified)	45µM	n	n	20µM	9.5µM	u
O=C(c1ccccc1)c1ccc(OCC(O)CNCc2ccc(F)cc2)cc1 (stereo unspecified)	5µM	u	n	5µM	n	35µM
Cc1ccc2c(c1)c1c3n2CC(=C2C(=O)OC(C)(C)OC2=O)NC3CCC1 (stereo unspecified)	u	11µM	n	u	u	u
COc1ncnc2c1NC1=C(S2)C(=NCCC(=O)O)CC(C)(C)C1	18µM	n	n	n	u	u
COc1ccc(C(=O)NC(=S)NNC(=O)c2ccc(C)cc2)cc1	x	u	n	u	n	x
O=C(O)c1ccc2c(c1)OCCOCCOCCOCCOCCO2	n	n	n	n	n	n
COc1ccc2oc(=O)c(-c3nc4ccccc4s3)cc2c1	x	n	x	x	x	x
Cc1cc(C)c2cc(C#N)c(SCC(=O)NCC3CCCO3)nc2c1 (stereo unspecified)	n[12.7 µM]	n	n	n	n	n
O=C(CSc1nnc2ccc(-c3ccccn3)nn12)N1CCCC1	x	n	n	n[11.4 µM]	n	x
FC(F)Oc1ccc(-c2csc(=Nc3cccnc3)n2CC2CCCO2)cc1 (stereo unspecified)	u	n	u	n	n	45µM
OCCN(Cc1cccnc1)Cc1ccccn1	x	n	n	50.1µM	n	x
CC(OC(=O)c1ccc(Cl)c(S(=O)(=O)N2CCOCC2)c1)C(=O)NC1CCCCC1C (stereo unspecified)	n[0.501 µM]	n	n	n	n	n
O=C(O)c1cccc2c1C(=O)c1cc([N+](=O)[O-])cc([N+](=O)[O-])c1-2	x	n	x	x	u	x
CC(OC(=O)c1cccc(S(=O)(=O)N2CCN(C)CC2)c1)C(=O)Nc1ccc(C(N)=O)cc1 (stereo unspecified)	n	n	n	n	n	n
C=CCn1c(=S)[nH]c2sc3c(c2c1=O)CCC3	3.2µM	u	n	n	u	n
O=C(CNCc1ccc(F)cc1)Nc1ccc(C(=O)N2CCCCC2)cc1	10µM	u	u	1.1µM	n	32µM
COc1ccc(CNc2ccc(Cl)cc2)cc1Cn1ccnc1	35µM	n	u	50µM	n	25µM
CN1CCN(CC(=O)Nc2nnc(-c3cccs3)s2)CC1	u	n	n	11µM	n	n
Cc1c(C(=O)O)cccc1-c1ccc(/C=C2/NC(=O)N(c3ccccc3)C2=O)o1	u	n	n	n	n	n
O=c1c2ccccc2n2c(-c3ccc(F)c(F)c3)nnc2n1CCc1ccccc1	n	n	n	n	x	n
COCCCNC(=O)c1oc2ccc(S(=O)(=O)N3CCOCC3)cc2c1C	n	n	n	89µM	u	n
C(=N\Nc1ncnc2sc3c(c12)CCC3)/c1ccncc1	n	n	n	n	n	n
SMILES	G9a inh	ALOX12 inh	HP1b chromo inh	JMJD2A Tudor	PLK1 PBD block	BAZ2B block
Cc1cnc(NC(=O)Nc2ccc(OCc3ccccc3)cc2)c(Br)c1	n	n	n	u	30µM	n
CCc1nc2ccc(C(=O)NCCc3ccc(OC)c(OC)c3)cc2nc1CC	n	n	n	n	u	n
O=C(NCCCN1CCCCC1)c1ccc2c(c1)ncn2C1CCCC1	44.7µM	n	n	n	n	n
O=C(O)Cn1c(-c2cscn2)nc2ccccc21	45µM	u	n	16µM	n	u
COc1cc(OC)c2c(C)c(CC(=O)Nc3cccc(Cl)c3)c(=O)oc2c1	x	n	x	x	x	x
C=CCSc1nnc(-c2c[nH]c3ccccc23)n1CCOC	n	n	n	n	n	n
